From the supplement of paper PMC8728848
Only a selection was taken, and the strongest signals are over-represented in it overall.

Key:
Experiment in all cases: glycan array binding signal (z-score within array); higher = stronger binding
Conditions in all cases: glycan notation: IUPAC condensed, linker removed
[1] = target: Fuc(a1-2)Gal(b1-3)[Fuc(a1-4)]GlcNAc(b1-2)Man(a1-3)[Fuc(a1-2)Gal(b1-3)[Fuc(a1-4)]GlcNAc(b1-2)Man(a1-6)]Man(b1-4)GlcNAc(b1-4)[Fuc(a1-6)]GlcNAc(b1-4)[Fuc(a1-6)]GlcNAc
How it was run: (§1)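 Negative Z-scores can be read as non-binding. The Z-score is calculated within each array and then averaged across arrays of one protein sequence at different concentrations or buffers and across linkers. Arrays, 3228 in all, were curated from the Consortium for Functional Glycomics database and kept only where the protein sequence was available.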

[2] = target: Fuc(a1-2)Gal(b1-4)GlcNAc(b1-3)Gal(b1-4)GlcNAc
How it was run: as §1

[3] = target: Fuc(a1-2)Gal(b1-4)GlcNAc(b1-3)GalNAc
How it was run: as §1

[4] = target: Fuc(a1-2)[Gal(a1-3)]Gal(b1-3)GlcNAc(b1-2)Man(a1-3)[Fuc(a1-2)[Gal(a1-3)]Gal(b1-3)GlcNAc(b1-2)Man(a1-6)]Man(b1-4)GlcNAc(b1-4)GlcNAc
How it was run: as §1

[5] = target: Fuc(a1-2)[Gal(a1-3)]Gal(b1-4)Glc
How it was run: as §1

[6] = target: Fuc(a1-2)[Gal(a1-3)]Gal(b1-4)GlcNAc(b1-6)GalNAc
How it was run: as §1

[7] = target: Fuc(a1-2)[Gal(a1-3)]Gal(b1-4)[Fuc(a1-3)]Glc
How it was run: as §1

[8] = target: Fuc(a1-2)[GalNAc(a1-3)]Gal(b1-3)GalNAc(a1-3)[Fuc(a1-2)]Gal(b1-4)GlcNAc
How it was run: as §1

[9] = target: Fuc(a1-3)[Gal3S(b1-4)]GlcNAc
How it was run: as §1

[10] = target: Fuc(a1-3)[Gal3S(b1-4)]GlcNAc6S
How it was run: as §1

Fuc(a1-4)GlcNAc = target: Fuc(a1-4)GlcNAc
How it was run: as §1

[11] = target: Gal(a1-3)Gal(b1-4)[Fuc(a1-3)]GlcNAc(b1-2)Man(a1-3)[Gal(a1-3)Gal(b1-4)[Fuc(a1-3)]GlcNAc(b1-2)Man(a1-6)]Man(b1-4)GlcNAc(b1-4)GlcNAc
How it was run: as §1

[12] = target: Gal(a1-3)[Gal(a1-4)]Gal(b1-4)GlcNAc
How it was run: as §1

[13] = target: Gal(b1-3)GalNAc(a1-3)[Fuc(a1-2)]Gal(b1-4)Glc
How it was run: as §1

[14] = target: Gal(b1-3)GalNAc(b1-4)Gal(b1-4)Glc
How it was run: as §1

[15] = target: Gal(b1-3)GlcNAc(b1-3)Gal(b1-4)GlcNAc(b1-2)[Gal(b1-3)GlcNAc(b1-3)Gal(b1-4)GlcNAc(b1-6)]Man(a1-6)[Gal(b1-3)GlcNAc(b1-3)Gal(b1-4)GlcNAc(b1-2)Man(a1-3)]Man(b1-4)GlcNAc(b1-4)[Fuc(a1-6)]GlcNAc
How it was run: as §1

[16] = target: Gal(b1-3)GlcNAc(b1-6)[Gal(b1-3)]GalNAc
How it was run: as §1

[17] = target: Gal(b1-4)GlcNAc(b1-2)Man(a1-3)[GlcNAc(b1-2)Man(a1-6)]Man(b1-4)GlcNAc(b1-4)GlcNAc
How it was run: as §1

[18] = target: Gal(b1-4)GlcNAc(b1-2)Man(a1-6)[GlcNAc(b1-2)Man(a1-3)]Man(b1-4)GlcNAc(b1-4)GlcNAc
How it was run: as §1

[19] = target: Gal(b1-4)GlcNAc(b1-2)[Gal(b1-4)GlcNAc(b1-6)]Man(a1-6)[GlcNAc(b1-4)][Gal(b1-4)GlcNAc(b1-2)[Gal(b1-4)GlcNAc(b1-4)]Man(a1-3)]Man(b1-4)GlcNAc(b1-4)[Fuc(a1-6)]GlcNAc
How it was run: as §1

[20] = target: Gal(b1-4)GlcNAc(b1-3)Gal(b1-3)GalNAc
How it was run: as §1

[21] = target: Gal(b1-4)GlcNAc(b1-3)Gal(b1-4)GlcNAc(b1-2)[Gal(b1-4)GlcNAc(b1-3)Gal(b1-4)GlcNAc(b1-6)]Man(a1-6)[Gal(b1-4)GlcNAc(b1-3)Gal(b1-4)GlcNAc(b1-2)Man(a1-3)]Man(b1-4)GlcNAc(b1-4)GlcNAc
How it was run: as §1

[22] = target: Gal(b1-4)GlcNAc(b1-3)Gal(b1-4)GlcNAc(b1-3)Gal(b1-4)GlcNAc(b1-3)Gal(b1-4)GlcNAc(b1-2)Man(a1-3)[Gal(b1-4)GlcNAc(b1-3)Gal(b1-4)GlcNAc(b1-3)Gal(b1-4)GlcNAc(b1-3)Gal(b1-4)GlcNAc(b1-2)Man(a1-6)]Man(b1-4)GlcNAc(b1-4)GlcNAc
How it was run: as §1

[23] = target: Gal(b1-4)GlcNAc(b1-3)Gal(b1-4)GlcNAc(b1-3)Gal(b1-4)GlcNAc(b1-3)Gal(b1-4)GlcNAc(b1-3)Gal(b1-4)GlcNAc(b1-2)Man(a1-3)[Gal(b1-4)GlcNAc(b1-3)Gal(b1-4)GlcNAc(b1-3)Gal(b1-4)GlcNAc(b1-3)Gal(b1-4)GlcNAc(b1-3)Gal(b1-4)GlcNAc(b1-2)Man(a1-6)]Man(b1-4)GlcNAc(b1-4)GlcNAc
How it was run: as §1

Gal6S(b1-3)GlcNAc6S = target: Gal6S(b1-3)GlcNAc6S
How it was run: as §1

[24] = target: GalNAc(b1-4)GlcNAc(b1-3)GalNAc(b1-4)GlcNAc
How it was run: as §1

GalNAc3S(b1-4)GlcNAc3S = target: GalNAc3S(b1-4)GlcNAc3S
How it was run: as §1

GalNAc6S(b1-4)GlcNAc = target: GalNAc6S(b1-4)GlcNAc
How it was run: as §1

Glc(b1-4)Glc = target: Glc(b1-4)Glc
How it was run: as §1

[25] = target: GlcNAc(b1-3)Gal(b1-3)GalNAc
How it was run: as §1

B1: PX9896A-bth-573-26-573 (Bacteroides thetaiotaomicron) (protein)
chain: ETNNLKTKEDMYKYFGTSKSMLTHVYSYMPQGYQLFATSGGIFTEDRYSMRDCASDDGEFGAYADNIQNTNNGNWSPIKTYDDSWTLYRGIRAANSFIAEIAQVDFTRYEHDGQYTNWMKQLKYFPYEARVLRAHYFFELARRYGDIAMPLEVLTEEEANTIGKTPFSEVISFIVSECDDAANNLPDSYVNEPGAEIGRVTKGFAMAVKSKALLYAASKLHNPSMDTELWKKSAKAAIDIINTGLYSLDPQESANNLDSKEVVLMRINGDDSDFEMFNLPLRMTAGTRTSSLIPYSNYPSQNLVDAFETVNGYKVTLENTGWVCEDPAFDPQSPYENRDKRFYRAILANGMSFKDYTIETFKGGADDGIVSQGGSPTGYFLRKYIQEATSFEPGKEAVSKHHWVIYRYAETLLTYAESMVNAFNDVNYTDETYKYSALWAINEVRKNADMPLIPSMGKDEFMERLYNEWRVEFAFEDHRFWDVRRWKIADTTQRELYGVKIEKQADGTFNFYKNLYETRNWRDCMYLYPIPQSELYKNTNLNPQNTGW
glycan array binding signal (z-score) [1]: 0.845
glycan array binding signal (z-score) [2]: -0.815
glycan array binding signal (z-score) [3]: 0.126
glycan array binding signal (z-score) [4]: 5.75
glycan array binding signal (z-score) [5]: -0.838
glycan array binding signal (z-score) [6]: -0.304
glycan array binding signal (z-score) [7]: -1.01
glycan array binding signal (z-score) [8]: 0.607
glycan array binding signal (z-score) [9]: -0.437
glycan array binding signal (z-score) [10]: 8.17
glycan array binding signal (z-score) (Fuc(a1-4)GlcNAc): 0.243
glycan array binding signal (z-score) [11]: 2.9
glycan array binding signal (z-score) [12]: 3.79
glycan array binding signal (z-score) [13]: -0.889
glycan array binding signal (z-score) [14]: -0.458
glycan array binding signal (z-score) [15]: 3.52
glycan array binding signal (z-score) [16]: 0.949
glycan array binding signal (z-score) [17]: 3.74
glycan array binding signal (z-score) [18]: 4.65
glycan array binding signal (z-score) [19]: 0.323
glycan array binding signal (z-score) [20]: -0.185
glycan array binding signal (z-score) [21]: 5.18
glycan array binding signal (z-score) [22]: 0.219
glycan array binding signal (z-score) [23]: 0.845
glycan array binding signal (z-score) (Gal6S(b1-3)GlcNAc6S): 3.99
glycan array binding signal (z-score) [24]: -0.28
glycan array binding signal (z-score) (GalNAc3S(b1-4)GlcNAc3S): -0.744
glycan array binding signal (z-score) (GalNAc6S(b1-4)GlcNAc): -0.663
glycan array binding signal (z-score) (Glc(b1-4)Glc): 0.069
glycan array binding signal (z-score) [25]: -0.077
